The test system of one assay is PXR homodimer (NR concentration 270 nM). In words: PBM binding z-score (relative to random genomic background probes); higher = stronger binding; sequences stand for … in GC…GCGATTGACAGCGTAGAATGAAGG
The method in brief: (§1)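 The probes on custom Agilent 4×180K protein-binding microarrays were double-stranded, with 34-nt variable regions bearing direct-repeat seeds, single-nucleotide variants, half-site ablations and random human genomic background sequences. Incubation lasted 1 h with ligand-free nuclear receptor dimers in PBS pH 7.4, 2% milk, 0.02% Triton X-100, 1 mM DTT, 0.2 mg/mL BSA and 0.4 mg/ml salmon testes DNA. Antibodies against each partner (one per run) detected bound dimers, and fluorescence scans were regression-normalized. Binding z-scores take the random background probes as reference.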
The sequence TCTGCTAGGTCAGTTCGTCAGCTAACGAGCTGCC came in with a PBM binding z-score of -1.06.

Turning to CCTACTGGGGCAAAAAGGTCATTGATGCCGATAA, the PBM binding z-score stood at 5.54.

As for TTACCAAGGTGAAAGGTAGTTGATGCACGCCTTG, the PBM binding z-score is -0.0575.

In turn, TCAGACAGGTGAAGGTAACTTAGGTACGCAGTCG gave a PBM binding z-score of 0.206.

Consider GCTGCTAGGTCAGGTGGGTCAGCTAACGGGTACG, for which the PBM binding z-score was -0.409.

With TAGCCTAGCTCATTGGGCCAGTATAGTACGCATC, the PBM binding z-score is -0.368.

As to AACACAGGGTCATCGTAGGCCAGAGTACGCACAG, the PBM binding z-score was found to be 0.707.

On to GTACCAAGGTGGATAGGTCGTTGATGAGTAGGCG, for which the PBM binding z-score was 0.137.

With ACTATTAGTTGAGACGAGGGTAACCGATAGGTTG, the PBM binding z-score is 0.43.

Sequence CGTCAAAGTTCTACTAAGGTAACGTAAAGCACGC had a PBM binding z-score of -0.028.

For the sequence CGTCCAAGGTCAGAGGTCAGTGAAGAGATGACGG, the PBM binding z-score stood at 1.13.

For GCTATTAATTGAAAGGGCAACCGAATGATTCTCG, the PBM binding z-score came out at 1.04.

The sequence GCATATAGGTAATACAAGGTGAACGTCCGATTGT displayed a PBM binding z-score of 0.124.

Take CGTGCAAGGTCATAGGAGGTCAGTGAAGACAGAT: the PBM binding z-score came out at 4.19.

CAAACTAGGTCACCGGAAGGTCAAAGTCCGCATG: the PBM binding z-score worked out at 1.99.

Consider TAGGCTAGGTCATGGGCCAGTATACCACGCGAAC, for which the PBM binding z-score was -0.616.

Take CGTCCAAGGTCAGAGAGGTCAGGGAATGCCGAGT: the PBM binding z-score was 10.6.

As to AGAATGACGTTATTAAGATCAGGGAATTGCGGTC, the PBM binding z-score was -0.378.

The next assay has as its system RARa:RXR (NR concentration 270 nM, RXRa partner concentration 90 nM). The assay is described as above. The gist of the method: as §1
CTACCAAAGTGAACAAGGTCGTTGATTACTATTC gave a PBM binding z-score of 1.47.

For the sequence GCTAGTTGCTCAGTAAAAGGTCACACACCGGTCG, the PBM binding z-score was 5.72.

In turn, TCTCGGGGGACACGAAAGGTCAGAGCTCGACATC showed a PBM binding z-score of 5.57.

For the sequence AGTCAAAGTTCATCTAGGTAACGTAAGATATGCT, the PBM binding z-score came out at 3.72.

Sequence ATATGTAGGTCACATCCGGGTCATTCAGGCTATG yielded a PBM binding z-score of 5.31.

In turn, AGAATGAGGTTAAGAGCAGGGAAACAGAATACAT displayed a PBM binding z-score of 1.69.

The sequence GCTTACGGGTCAAAGGTTATAGCCTGAATAGAAT had a PBM binding z-score of 8.66.

Sequence CAAGCTAGGTCACGAAAGGTCAAAGTCGAATGAC yielded a PBM binding z-score of 7.85.

TAGCCTATGTCATGGGCCAGTATACCACGCGAAC: the PBM binding z-score worked out at 0.249.

Turning to CGTCCAAGGTCAGCAGGTCAGTGACAGCGACGTG, the PBM binding z-score is 5.22.

Consider TCATATAGGTAAAGGTGAAAGTGGAACGATATGA, for which the PBM binding z-score came to 2.26.

In turn, ATCTCAAGGTAACCAAGTTCAGTGAATGCCGAAC came in with a PBM binding z-score of 1.14.

Turning to CCTTACGGGTCAAGGTGATAGCACGGGTGGTACG, the PBM binding z-score stood at 3.84.

For ACAGACAGGTGAGTGAAGGTATCTCAGCTGGACG, the PBM binding z-score was -0.438.

In the case of CAAACTAGGTCAAAGGTCCAAGTCGAGCCAACCA, the PBM binding z-score stood at 5.03.

As to ATATGTAGGTTAAGGGTCAGTCAGGTTGGTTCGC, the PBM binding z-score was 4.53.

Sequence TCTGCTAGGTCAGTTGTTCAGCTAACGAGCTGCC registered a PBM binding z-score of 0.419.

AGTCAAAGTTCAGGAGGAGGTAACGTAAAGCACG returned a PBM binding z-score of 3.17.

CCTTGCAGGCCAATCTGGGTCACTCAAGGCTTGA yielded a PBM binding z-score of 1.59.

The sequence AGAACGAAGGCAATGAGTTGATAGCACGGGTGGC displayed a PBM binding z-score of -0.69.

Sequence AGTCAAAGTTCACTAGGTAACGTGAGATTCAGCT came in with a PBM binding z-score of 2.87.

The sequence GTACCAAGGTGAATTGGTCGTTGATGAGTAGGCG showed a PBM binding z-score of -0.15.

The sequence TCTGCTAGGTCAGTTCGTCAGCTAACGAGCTGCC returned a PBM binding z-score of 0.273.

Take CCTACTGGGGCAAAAAGGTCATTGATGCCGATAA: the PBM binding z-score stood at 5.35.

As to TTACCAAGGTGAAAGGTAGTTGATGCACGCCTTG, the PBM binding z-score was 1.41.

TCAGACAGGTGAAGGTAACTTAGGTACGCAGTCG registered a PBM binding z-score of 1.27.

GCTGCTAGGTCAGGTGGGTCAGCTAACGGGTACG: the PBM binding z-score amounted to 1.66.

TAGCCTAGCTCATTGGGCCAGTATAGTACGCATC showed a PBM binding z-score of -0.451.

Take AACACAGGGTCATCGTAGGCCAGAGTACGCACAG: the PBM binding z-score came out at 4.91.

On to GTACCAAGGTGGATAGGTCGTTGATGAGTAGGCG, for which the PBM binding z-score was -0.144.

ACTATTAGTTGAGACGAGGGTAACCGATAGGTTG registered a PBM binding z-score of 0.64.

As to CGTCAAAGTTCTACTAAGGTAACGTAAAGCACGC, the PBM binding z-score came to 0.398.

With CGTCCAAGGTCAGAGGTCAGTGAAGAGATGACGG, the PBM binding z-score was 7.11.

Take GCTATTAATTGAAAGGGCAACCGAATGATTCTCG: the PBM binding z-score was 0.517.

GCATATAGGTAATACAAGGTGAACGTCCGATTGT had a PBM binding z-score of 1.37.

CGTGCAAGGTCATAGGAGGTCAGTGAAGACAGAT: the PBM binding z-score is 6.63.

Sequence CAAACTAGGTCACCGGAAGGTCAAAGTCCGCATG came in with a PBM binding z-score of 6.98.

In turn, TAGGCTAGGTCATGGGCCAGTATACCACGCGAAC returned a PBM binding z-score of 2.78.

CGTCCAAGGTCAGAGAGGTCAGGGAATGCCGAGT returned a PBM binding z-score of 5.44.

For AGAATGACGTTATTAAGATCAGGGAATTGCGGTC, the PBM binding z-score is -0.472.

For another assay, the system named is RARa homodimer (NR concentration 270 nM). The description is as above. The gist of the method:
as §1
CTACCAAAGTGAACAAGGTCGTTGATTACTATTC: the PBM binding z-score was 0.789.

As for GCTAGTTGCTCAGTAAAAGGTCACACACCGGTCG, the PBM binding z-score worked out at 1.56.

The sequence TCTCGGGGGACACGAAAGGTCAGAGCTCGACATC yielded a PBM binding z-score of 2.64.

Turning to AGTCAAAGTTCATCTAGGTAACGTAAGATATGCT, the PBM binding z-score was determined as 2.

For the sequence ATATGTAGGTCACATCCGGGTCATTCAGGCTATG, the PBM binding z-score turned out to be 0.84.

AGAATGAGGTTAAGAGCAGGGAAACAGAATACAT gave a PBM binding z-score of -0.0125.

On to GCTTACGGGTCAAAGGTTATAGCCTGAATAGAAT, for which the PBM binding z-score is -0.0748.

CAAGCTAGGTCACGAAAGGTCAAAGTCGAATGAC returned a PBM binding z-score of 4.08.

In the case of TAGCCTATGTCATGGGCCAGTATACCACGCGAAC, the PBM binding z-score was -0.171.

In the case of CGTCCAAGGTCAGCAGGTCAGTGACAGCGACGTG, the PBM binding z-score was found to be 2.42.

The sequence TCATATAGGTAAAGGTGAAAGTGGAACGATATGA displayed a PBM binding z-score of 0.548.

In the case of ATCTCAAGGTAACCAAGTTCAGTGAATGCCGAAC, the PBM binding z-score amounted to 0.198.

Take CCTTACGGGTCAAGGTGATAGCACGGGTGGTACG: the PBM binding z-score was 0.455.

Take ACAGACAGGTGAGTGAAGGTATCTCAGCTGGACG: the PBM binding z-score was -0.61.

The sequence CAAACTAGGTCAAAGGTCCAAGTCGAGCCAACCA showed a PBM binding z-score of 0.553.

Sequence ATATGTAGGTTAAGGGTCAGTCAGGTTGGTTCGC came in with a PBM binding z-score of 2.65.

The sequence TCTGCTAGGTCAGTTGTTCAGCTAACGAGCTGCC had a PBM binding z-score of -1.19.

In turn, AGTCAAAGTTCAGGAGGAGGTAACGTAAAGCACG came in with a PBM binding z-score of 1.91.

Consider CCTTGCAGGCCAATCTGGGTCACTCAAGGCTTGA, for which the PBM binding z-score is -0.229.

The sequence AGAACGAAGGCAATGAGTTGATAGCACGGGTGGC returned a PBM binding z-score of -0.881.

For the sequence AGTCAAAGTTCACTAGGTAACGTGAGATTCAGCT, the PBM binding z-score was found to be 0.41.

In the case of GTACCAAGGTGAATTGGTCGTTGATGAGTAGGCG, the PBM binding z-score is -0.635.

Regarding TCTGCTAGGTCAGTTCGTCAGCTAACGAGCTGCC, the PBM binding z-score was -1.33.

In turn, CCTACTGGGGCAAAAAGGTCATTGATGCCGATAA yielded a PBM binding z-score of 2.82.

TTACCAAGGTGAAAGGTAGTTGATGCACGCCTTG came in with a PBM binding z-score of 0.138.

On to TCAGACAGGTGAAGGTAACTTAGGTACGCAGTCG, for which the PBM binding z-score amounted to 0.365.

GCTGCTAGGTCAGGTGGGTCAGCTAACGGGTACG registered a PBM binding z-score of -0.0518.

As for TAGCCTAGCTCATTGGGCCAGTATAGTACGCATC, the PBM binding z-score was -1.17.

The sequence AACACAGGGTCATCGTAGGCCAGAGTACGCACAG showed a PBM binding z-score of 0.823.

The sequence GTACCAAGGTGGATAGGTCGTTGATGAGTAGGCG displayed a PBM binding z-score of 0.114.

For the sequence ACTATTAGTTGAGACGAGGGTAACCGATAGGTTG, the PBM binding z-score amounted to 0.125.

With CGTCAAAGTTCTACTAAGGTAACGTAAAGCACGC, the PBM binding z-score is -0.131.

Turning to CGTCCAAGGTCAGAGGTCAGTGAAGAGATGACGG, the PBM binding z-score was 0.938.

Turning to GCTATTAATTGAAAGGGCAACCGAATGATTCTCG, the PBM binding z-score came to 2.31.

GCATATAGGTAATACAAGGTGAACGTCCGATTGT yielded a PBM binding z-score of 0.675.

As for CGTGCAAGGTCATAGGAGGTCAGTGAAGACAGAT, the PBM binding z-score came to 2.

Take CAAACTAGGTCACCGGAAGGTCAAAGTCCGCATG: the PBM binding z-score was found to be 2.38.

In the case of TAGGCTAGGTCATGGGCCAGTATACCACGCGAAC, the PBM binding z-score is 0.534.

CGTCCAAGGTCAGAGAGGTCAGGGAATGCCGAGT returned a PBM binding z-score of 1.09.

For AGAATGACGTTATTAAGATCAGGGAATTGCGGTC, the PBM binding z-score was -0.0308.

For the origin of these results see the supplement of paper PMC6555819.
